The text below walks through data of PubChem BioAssay (NCI).

Each structure is given as a SMILES string. This is part of a sample that, as a whole, favours compounds with a hit. Of some 83,000 tested, about 20% had one in any assay.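 In brief: 96-well plates, 48 h treatment, single concentration, percent growth endpoint.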 Unmarked numbers belong to inactive results. Calls of active or inactive are those of the source. How the source made its calls: active means growth percent below 10; inactive means the rest.

One assay deals with SNB-19 CNS. Nature of the assay: NCI-60 one-dose screen, 48 h (100 = growth as untreated, 0 = no growth, -100 = all killed). Conditions: 10 µM unless noted.
In the case of `CCc1cc2c(cc1Cl)nc1c(=O)[nH]c(=O)nc-1n2CCOCC(C)C`, the growth was 85%.

As for `COc1cc(C(=O)c2cc(C(C)=O)c3cccc(C)n23)cc(OC)c1OC`, the growth is 39.8%.

Consider `Nc1ncc(-c2ccc3ncnc(NCc4ccccc4)c3c2)cn1`, for which the growth is 52%.

Turning to `COc1ccc2c(c1)c(-c1nn3cc(-c4ccncc4)nc3s1)cn2C`, the growth is 86.1%.

Another assay deals with U251 CNS. Described as above. Conditions: 10 µM unless noted.
As for `C#C[C@]1(O)CC[C@H]2[C@@H]3CC=C4c5sc(N(C)c6ccccc6)nc5CC[C@]4(C)[C@H]3CC[C@@]21C`, the growth is 60.6%.

`CC(=O)c1c([Si](C)(C)C)c2cc(C#N)ccn2c1C(=O)c1ccc(Br)cc1`: the growth is 93.2%.

Consider `O=C(CSc1nc2ccccc2c(=O)n1-c1ccc(Cl)c(Cl)c1)Nc1ccc(S(=O)(=O)Nc2ccc(Cl)nn2)cc1`, for which the growth is 91.6%.

On to `C#CCN(C)CCCOc1ccc(NCc2ccc(/C=C/C(=O)NO)cc2)cc1Cl`, for which the growth was -13.3% (active).

With `O=C(NNc1nc2cc(F)cc(F)c2n2cccc12)c1cccnn1`, the growth was 15.3%.

`COc1ccc(/C(=N\NC(N)=S)c2ccc(Cl)cc2)cc1OC`: the growth is 22.4%.

As for `COc1ccc(-c2c(C(N)=O)c(N)n(Cc3nc4ccccc4[nH]3)c(=O)c2C#N)c(OC)c1`, the growth is 97.2%.

`Cc1cc(Br)ccc1-n1cc(C#N)c(N)c1C(=O)c1ccc(Br)cc1`: the growth is 99.9%.

In the case of `CN1CCN(Cc2ccc(NC(=O)c3cncc(C#Cc4cnc(N)nc4)c3)cc2C(F)(F)F)CC1`, the growth is 30.3%.

For the compound `CCOC(=O)c1c(NC(=O)c2ccc(C(F)(F)F)cc2)sc2c3c(ccc12)OCN(C)C3`, the growth was -72.5% (active).
